Laboratory results taken from PubChem BioAssay.
Active and inactive are the calls of the source.

Columns and labels:
[1] = optical density shifts of acrAB sulA E. coli – strain DRC41, OD650, 48 h, E. coli filamentation inducer project, primary screen (AID 1152); conditions: higher = more signal, called active from +8 up or from −8 down;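 note: E. coli MC1000 strain DRC41 lacking acrAB efflux pump and sulA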
[2] = probe aLefty1 binding on compound microarray – biochemical, small-molecule microarray, 635/667 nm fluorescence, primary screen (AID 1153); conditions: higher = more signal;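 note: score merges spot fluorescence with signal-to-noise ratio from the scanned slide images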
[3] = plasmodial surface anion channel blockers, osmotic lysis – cell-based, P. falciparum Indochina, OD700, 1 h, primary screen (AID 1154); conditions: P. falciparum Indochina infected RBC osmotic lysis, higher = more signal, called active from +8 up or from −8 down
[4] = plasmodial surface anion channel blockers, osmotic lysis – cell-based, P. falciparum Indochina, OD700, 2 h, primary screen (AID 1155);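 note: lysis reports solute entry through the parasite surface anion channel PSAC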; conditions: P. falciparum Indochina infected erythrocytes, higher = more signal, called active from +8 up or from −8 down
[5] = changes in parasitized red cell lysis, either direction – P. falciparum Indochina, OD700, 3 h, PSAC antagonist project, primary screen (AID 1156); conditions: P. falciparum-infected erythrocytes, osmotic lysis, higher = more signal, called active from +8 up or from −8 down
[6] = plasmodial surface anion channel blockers, osmotic lysis – cell-based, P. falciparum Indochina, OD700, 18 h, primary screen (AID 1157); conditions: P. falciparum Indochina infected erythrocytes, osmotic lysis OD700, 18 h; higher = more signal, called active from +8 up or from −8 down
[7] = S6 kinase pathway phospho-S6 level changes – cell-based, A549, cytoblot, luminescence, serum-stimulated, primary screen (AID 1158); conditions: 5 h, higher = more signal;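 note: serum-stimulated A549 lung adenocarcinoma cells; signal is phosphorylated S6 detected by cytoblot immunostaining with HRP secondary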
[8] = target: NADPH oxidase 2 (Homo sapiens) (UniProt P04839); assay: compounds shifting NOX2 Amplex Red fluorescence – cell-based, HEK293-NOX2, PMA-stimulated, NOX inhibitor project, primary screen (AID 1159); conditions: 45 min, higher = more signal, called active from +8 up or from −8 down; note: test concentration not given here
Chain of NADPH oxidase 2 (Homo sapiens) (P04839 whole entry, looked up): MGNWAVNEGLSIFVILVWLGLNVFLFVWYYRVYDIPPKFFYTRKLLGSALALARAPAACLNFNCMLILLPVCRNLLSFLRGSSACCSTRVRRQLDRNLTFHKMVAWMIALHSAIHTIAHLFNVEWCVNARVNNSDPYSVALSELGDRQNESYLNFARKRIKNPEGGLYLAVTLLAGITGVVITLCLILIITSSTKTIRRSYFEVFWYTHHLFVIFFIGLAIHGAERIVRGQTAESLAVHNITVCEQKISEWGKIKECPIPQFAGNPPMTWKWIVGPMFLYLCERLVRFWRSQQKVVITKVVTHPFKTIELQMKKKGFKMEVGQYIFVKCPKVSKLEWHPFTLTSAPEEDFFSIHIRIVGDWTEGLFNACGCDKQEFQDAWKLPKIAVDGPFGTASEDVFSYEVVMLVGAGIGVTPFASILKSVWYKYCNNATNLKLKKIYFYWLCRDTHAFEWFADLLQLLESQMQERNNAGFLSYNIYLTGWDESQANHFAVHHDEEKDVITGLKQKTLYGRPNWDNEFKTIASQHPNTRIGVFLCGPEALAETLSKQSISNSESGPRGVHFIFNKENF

[9] = target: NADPH oxidase 4 (Homo sapiens) (UniProt Q9NPH5); assay: compounds shifting NOX4 Amplex Red fluorescence – cell-based, HEK293-NOX4, tetracycline-induced, NOX inhibitor project, primary screen (AID 1160); conditions: HEK293-NOX4, Amplex Red H2O2 fluorescence, 45 min; higher = more signal, called active from +8 up or from −8 down
Chain of NADPH oxidase 4 (Homo sapiens) (Q9NPH5 whole entry, looked up): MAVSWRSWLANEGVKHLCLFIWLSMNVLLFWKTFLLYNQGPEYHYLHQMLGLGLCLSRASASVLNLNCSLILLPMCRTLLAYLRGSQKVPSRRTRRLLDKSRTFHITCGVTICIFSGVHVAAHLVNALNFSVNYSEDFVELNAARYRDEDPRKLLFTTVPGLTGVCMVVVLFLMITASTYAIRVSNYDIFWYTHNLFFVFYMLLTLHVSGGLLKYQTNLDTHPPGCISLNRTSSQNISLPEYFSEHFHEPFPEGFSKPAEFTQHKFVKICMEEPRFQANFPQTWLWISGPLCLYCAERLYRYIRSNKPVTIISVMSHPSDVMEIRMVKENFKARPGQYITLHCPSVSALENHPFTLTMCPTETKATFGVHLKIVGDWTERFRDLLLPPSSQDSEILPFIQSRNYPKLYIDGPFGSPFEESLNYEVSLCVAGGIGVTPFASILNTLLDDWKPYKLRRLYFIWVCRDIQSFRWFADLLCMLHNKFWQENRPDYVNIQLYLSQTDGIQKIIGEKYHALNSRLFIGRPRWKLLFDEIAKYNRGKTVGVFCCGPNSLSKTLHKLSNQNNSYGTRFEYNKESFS

[10] = target: NADPH oxidase 5 (Homo sapiens) (UniProt Q96PH1); assay: compounds shifting NOX5 Amplex Red fluorescence – cell-based, HEK293-NOX5, NOX inhibitor project, primary screen (AID 1161); conditions: HEK293-NOX5, ionomycin, 45 min, higher = more signal
Chain of NADPH oxidase 5 (Homo sapiens) (Q96PH1 whole entry, looked up): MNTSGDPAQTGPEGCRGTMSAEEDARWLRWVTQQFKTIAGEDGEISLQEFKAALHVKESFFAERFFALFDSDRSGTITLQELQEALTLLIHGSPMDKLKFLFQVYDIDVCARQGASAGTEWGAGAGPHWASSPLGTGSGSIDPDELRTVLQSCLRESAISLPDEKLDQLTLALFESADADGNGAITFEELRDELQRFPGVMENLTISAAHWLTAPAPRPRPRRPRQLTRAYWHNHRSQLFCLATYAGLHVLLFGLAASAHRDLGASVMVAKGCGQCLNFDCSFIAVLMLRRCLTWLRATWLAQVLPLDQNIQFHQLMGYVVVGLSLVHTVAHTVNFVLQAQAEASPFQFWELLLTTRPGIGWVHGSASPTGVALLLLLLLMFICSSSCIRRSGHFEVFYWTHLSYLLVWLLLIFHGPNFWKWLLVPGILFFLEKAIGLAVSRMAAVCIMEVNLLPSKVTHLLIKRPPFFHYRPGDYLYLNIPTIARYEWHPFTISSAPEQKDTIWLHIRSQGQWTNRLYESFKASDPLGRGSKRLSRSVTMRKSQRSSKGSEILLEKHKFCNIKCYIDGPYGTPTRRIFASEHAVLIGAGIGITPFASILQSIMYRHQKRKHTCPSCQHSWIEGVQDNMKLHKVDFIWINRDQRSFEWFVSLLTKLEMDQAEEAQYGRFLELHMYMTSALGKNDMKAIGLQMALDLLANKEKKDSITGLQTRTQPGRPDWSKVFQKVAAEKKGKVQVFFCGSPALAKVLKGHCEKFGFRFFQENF

[11] = compound effects on lung adenocarcinoma cell viability – A549, calcein-AM fluorescence, 48 h, basal, profiling panel (AID 1162); conditions: higher = more signal; note: test concentration not given here
[12] = compound effects on differentiated 3T3-L1 adipocyte viability – cell-based, 3T3-L1 adipocytes, calcein-AM fluorescence, 48 h, basal, profiling panel (AID 1163); conditions: 3T3-L1 adipocytes viability, higher = more signal; note: test concentration not given here
[13] = compound effects on hepatocellular carcinoma cell viability – HepG2, calcein-AM fluorescence, 48 h, basal, profiling panel (AID 1164); conditions: higher = more signal; note: test concentration not given here
[14] = compound effects on multiple myeloma cell viability – MM1S, calcein-AM fluorescence, 48 h, basal, profiling panel (AID 1165); conditions: higher = more signal; note: test concentration not given here
[15] = calcein-AM signal in unstimulated myeloma cells – cell-based, calcein-AM fluorescence, 48 h, PK04 Diversity Set, profiling panel (AID 1166); conditions: RPMI8226 myeloma viability, higher = more signal;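 note: cells grown under basal conditions without added stimulus; test concentration not given here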
[16] = JC-1 mitochondrial signal, unstimulated HepG2 cells – cell-based, JC-1 fluorescence, 24 h, 100 nL compound, profiling panel (AID 1167); conditions: HepG2 mitochondrial potential, higher = more signal; note: test concentration not given here
[17] = JC-1 mitochondrial signal, unstimulated adipocytes – cell-based, JC-1 fluorescence, 3T3-L1 adipocytes, 24 h, 100 nL compound, profiling panel (AID 1168); conditions: JC-1 mitochondrial fluorescence, higher = more signal, called active from +8 up or from −8 down; note: test concentration not given here
[18] = JC-1 mitochondrial signal, unstimulated myeloma cells – cell-based, JC-1 fluorescence, RPMI8226, 24 h, 100 nL compound, profiling panel (AID 1169); conditions: JC-1 mitochondrial potential fluorescence, higher = more signal; note: test concentration not given here
[19] = JC-1 mitochondrial signal, unstimulated MM1S myeloma – cell-based, JC-1 fluorescence, 24 h, 100 nL compound, profiling panel (AID 1170); conditions: MM1S mitochondrial potential, higher = more signal; note: test concentration not given here
[20] = resazurin metabolic signal in A549 cells – cell-based, resazurin fluorescence, 24 h, PK04 Diversity Set, profiling panel (AID 1171); conditions: A549 viability, higher = more signal, called active from +8 up or from −8 down; note: test concentration not given here

SMILES | z-score [1] | composite z-score [2] | z-score [3] | z-score [4] | z-score [5] | z-score [6] | z-score [7] | z-score [8] | z-score [9] | z-score [10] | z-score [11] | z-score [12] | z-score [13] | z-score [14] | z-score [15] | z-score [16] | z-score [17] | z-score [18] | z-score [19] | z-score [20]
CO[C@H]1COC(=O)[C@@H](Cc2ccccc2)NC(=O)[C@@H](C)COC(=O)CCC[C@@H]1C | 0.558 (inactive) | -0.309 | -1.19 (inactive) | -1.66 (inactive) | -0.155 (inactive) | -2.21 (inactive) | 0.781 | -0.785 (inactive) | 0.533 (inactive) | 0.789 | 0.704 | 0.0955 | 0.577 | -0.267 | -0.283 | -0.212 | 0.00303 (inactive) | -0.161 | -1.23 | 0.6 (inactive)
Cn1c(=O)n2n(c1=O)[C@H]1[C@H](O)[C@@H]3O[C@@H]3C(=O)[C@H]1CC2 | 0.498 (inactive) | -0.0984 | -0.259 (inactive) | -0.0607 (inactive) | -0.596 (inactive) | 0.18 (inactive) | -0.0231 | -1.2 (inactive) | 0.171 (inactive) | 0.888 | 0.365 | -0.137 | 0.902 | -0.382 | 0.308 | 0.45 | 0.194 (inactive) | 0.731 | 0.0623 | -0.495 (inactive)
CCOC(=O)[C@H](CC(C)C)NC(=O)CCC1CC(OC(=O)NCc2cccc3ccccc23)CC2(CCCC(COC(=O)NCCc3ccc(Cl)cc3)O2)O1 (stereo not given in full) | 0.692 (inactive) | -0.14 | 3.31 (inactive) | 0.0962 (inactive) | -0.837 (inactive) | -0.466 (inactive) | 0.367 | 0.274 (inactive) | 0.623 (inactive) | 1.24 | -0.539 | -0.23 | -0.0607 | -3.16 | 0.403 | 0.326 | 1.03 (inactive) | -0.436 | -1.86 | 0.384 (inactive)
COC(=O)[C@H](C)NC(=O)CCC1CC(OC(=O)NCc2ccc3c(c2)OCO3)CC2(CCCC(COC(=O)NCC(c3ccccc3)c3ccccc3)O2)O1 (stereo not given in full) | 0.246 (inactive) | -0.0969 | 17.6 (active) | 4.8 (inactive) | 1.34 (inactive) | -0.685 (inactive) | 3.66 | -1.25 (inactive) | -1.5 (inactive) | -3.77 | -0.641 | 0.155 | -2.9 | -3.53 | -3.99 | -1.01 | -0.013 (inactive) | -0.0228 | -0.794 | 1.76 (inactive)
CO[C@H]1COC(=O)CCC[C@@H](C)[C@H](OC)COC(=O)[C@@H]2CCCN2C(=O)CC=C[C@@H]1C | -0.704 (inactive) | -0.005 | -1.11 (inactive) | -1.08 (inactive) | -0.186 (inactive) | -0.939 (inactive) | -0.112 | -0.336 (inactive) | -0.00577 (inactive) | 0.282 | -0.395 | 0.376 | 0.308 | 0.149 | -0.193 | -0.0779 | -0.0693 (inactive) | -0.0032 | -0.87 | -0.186 (inactive)
C#CCCCON=C1C[C@@H](O)[C@@H](O)[C@@H]2[C@@H]3C(=O)N(c4ccc(F)cc4F)C(=O)[C@@H]3CC[C@@H]12 | 0.177 (inactive) | -0.147 | 1.22 (inactive) | 0.719 (inactive) | 0.642 (inactive) | 0.0591 (inactive) | -0.404 | 2.01 (inactive) | 0.813 (inactive) | 0.0107 | -0.194 | -0.566 | -1.07 | 0.344 | -0.865 | 0.843 | -1.15 (inactive) | 0.0995 | -0.413 | 0.193 (inactive)
O=C1[C@H]2[C@H]3[C@H](O)[C@H](O)CC(=NOCc4ccccc4)[C@@H]3CC[C@H]2C(=O)N1Cc1ccc2c(c1)OCO2 | 0.0628 (inactive) | 0.217 | 6.28 (inactive) | 1.02 (inactive) | 1.06 (inactive) | 0.354 (inactive) | 0.0008 | 1.09 (inactive) | 0.665 (inactive) | -1.01 | -0.152 | -0.121 | -0.937 | 0.266 | -2.81 | -0.335 | 0.17 (inactive) | -0.234 | -0.0728 | 0.688 (inactive)
C[C@@H](c1ccccc1)N1C(=O)[C@H]2[C@H]3[C@H](O)[C@H](O)CC(=NOCc4ccccc4)[C@H]3CC[C@H]2C1=O | 0.331 (inactive) | -0.0518 | 31.6 (active) | 6.36 (inactive) | 0.321 (inactive) | 1.21 (inactive) | -0.182 | -1.53 (inactive) | 0.0357 (inactive) | -3.27 | 0.654 | -0.602 | -0.159 | 0.503 | 0.13 | 0.879 | 0.925 (inactive) | 0.00496 | -1.55 | -0.428 (inactive)
